# Source: paper PMC11006913
# Residue numbers refer to the chain shown, from its start.
# Legend:
# Assay in all cases: PBM; 200 nM protein, PBS
# Settings in all cases: dsDNA, one strand shown
# VENTX = molecular target: T1, VENTX (Homo sapiens, UniProt O95231 78-163)
# T1 sequence: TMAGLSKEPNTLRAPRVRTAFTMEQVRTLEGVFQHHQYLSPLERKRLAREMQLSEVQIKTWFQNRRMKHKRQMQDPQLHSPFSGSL
# VAX1 = VAX1 (Homo sapiens, UniProt Q5SQQ9 86-172)
# HOXB9 [1] = molecular target: HOXB9 (Homo sapiens, UniProt P17482 171-250)
# Chain of HOXB9 (Homo sapiens, UniProt P17482 171-250) (P17482 171-250): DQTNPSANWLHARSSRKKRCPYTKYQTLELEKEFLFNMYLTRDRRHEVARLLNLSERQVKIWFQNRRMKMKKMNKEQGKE
# HOXB9 [2] = molecular target: HOXB9 (Homo sapiens, UniProt P17482 171-250, R186Q)
# Chain of HOXB9 (Homo sapiens, UniProt P17482 171-250, R186Q) (P17482 171-250 R186Q): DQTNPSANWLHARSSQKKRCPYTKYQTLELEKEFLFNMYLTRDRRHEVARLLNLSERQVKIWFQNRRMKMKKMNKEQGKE
# HOXB9 [3] = molecular target: HOXB9 (Homo sapiens, UniProt P17482 171-250, T197M)
# Chain of HOXB9 (Homo sapiens, UniProt P17482 171-250, T197M) (P17482 171-250 T197M): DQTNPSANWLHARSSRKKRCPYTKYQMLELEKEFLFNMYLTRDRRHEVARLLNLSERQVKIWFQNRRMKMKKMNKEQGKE
# HOXC9 [4] = molecular target: HOXC9 (Homo sapiens, UniProt P31274 178-260, K195R)
# Chain of HOXC9 (Homo sapiens, UniProt P31274 178-260, K195R) (P31274 178-260 K195R): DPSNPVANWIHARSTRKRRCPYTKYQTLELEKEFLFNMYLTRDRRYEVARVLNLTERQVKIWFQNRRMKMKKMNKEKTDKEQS
# PAX4 [5] = molecular target: T2, PAX4 (Homo sapiens, UniProt O43316 9-242, R200K)
# T2 sequence: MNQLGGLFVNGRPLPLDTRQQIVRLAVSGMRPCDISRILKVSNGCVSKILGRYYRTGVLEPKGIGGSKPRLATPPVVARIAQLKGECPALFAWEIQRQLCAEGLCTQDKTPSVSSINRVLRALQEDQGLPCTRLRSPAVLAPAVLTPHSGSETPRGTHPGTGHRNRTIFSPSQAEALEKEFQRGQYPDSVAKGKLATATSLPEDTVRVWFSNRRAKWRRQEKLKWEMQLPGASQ
# PAX4 [6] = molecular target: T3, PAX4 (Homo sapiens, UniProt O43316 9-242)
# T3 sequence: T2 sequence with K192R
# HOXC9 [7] = molecular target: HOXC9 (Homo sapiens, UniProt P31274 178-260)
# Chain of HOXC9 (Homo sapiens, UniProt P31274 178-260) (P31274 178-260): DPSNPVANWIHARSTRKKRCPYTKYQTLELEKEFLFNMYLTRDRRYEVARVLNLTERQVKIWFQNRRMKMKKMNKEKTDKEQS
# HOXC9 [8] = molecular target: HOXC9 (Homo sapiens, UniProt P31274 178-260, R193K)
# Chain of HOXC9 (Homo sapiens, UniProt P31274 178-260, R193K) (P31274 178-260 R193K): as the sequence (P31274 178-260) above, with R16K counted along it
# PAX4 [9] = molecular target: T4, PAX4 (Homo sapiens, UniProt O43316 9-242, F177V)
# T4 sequence: T2 sequence with F169V, K192R
# HOXC10 = HOXC10 (Homo sapiens, UniProt Q9NYD6 254-340, K271E)
# Chain of HOXC10 (Q9NYD6 254-340 K271E): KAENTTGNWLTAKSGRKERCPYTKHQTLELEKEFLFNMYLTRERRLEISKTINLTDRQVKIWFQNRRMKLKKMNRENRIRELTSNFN
# PAX4 [10] = molecular target: T5, PAX4 (Homo sapiens, UniProt O43316 9-242, F177Y)
# T5 sequence: T2 sequence with F169Y, K192R
# HOXC9 [11] = molecular target: HOXC9 (Homo sapiens, UniProt P31274 178-260, R222W)
# Chain of HOXC9 (Homo sapiens, UniProt P31274 178-260, R222W) (P31274 178-260 R222W): as the sequence (P31274 178-260) above, with R45W counted along it
# PAX4 [12] = molecular target: T6, PAX4 (Homo sapiens, UniProt O43316 9-242, R227W)
# T6 sequence: T2 sequence with K192R, R219W
# HOXA7 [13] = molecular target: HOXA7 (Homo sapiens, UniProt P31268 116-202)
# Chain of HOXA7 (Homo sapiens, UniProt P31268 116-202) (P31268 116-202): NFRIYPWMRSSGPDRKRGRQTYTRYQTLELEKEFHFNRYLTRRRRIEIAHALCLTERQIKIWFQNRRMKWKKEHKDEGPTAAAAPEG
# HOXA7 [14] = molecular target: HOXA7 (Homo sapiens, UniProt P31268 116-202, W177C)
# Chain of HOXA7 (Homo sapiens, UniProt P31268 116-202, W177C) (P31268 116-202 W177C): as the sequence (P31268 116-202) above, with W62C counted along it
# HOXA2 [15] = molecular target: HOXA2 (Homo sapiens, UniProt O43364 129-215, Y150S)
# Chain of HOXA2 (Homo sapiens, UniProt O43364 129-215, Y150S) (O43364 129-215 Y150S): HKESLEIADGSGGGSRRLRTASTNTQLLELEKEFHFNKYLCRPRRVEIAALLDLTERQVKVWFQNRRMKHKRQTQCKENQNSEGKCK
# HOXA2 [16] = molecular target: HOXA2 (Homo sapiens, UniProt O43364 129-215)
# Chain of HOXA2 (Homo sapiens, UniProt O43364 129-215) (O43364 129-215): as the sequence (O43364 129-215 Y150S) above, with S22Y counted along it
# Chain of VAX1 (Q5SQQ9 86-172): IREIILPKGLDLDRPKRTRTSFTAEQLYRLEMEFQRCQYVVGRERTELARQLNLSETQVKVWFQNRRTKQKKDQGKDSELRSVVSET
sequence,measurement,setting,value
GCCAATTA,binding signal,VENTX,"12.5 upbm affinity estimate (log intensity, higher = more binding, comparable within an allelic series)"
same,binding signal,VAX1,"12.8 upbm affinity estimate (log intensity, higher = more binding, comparable within an allelic series)"
CCAATTAC,binding signal,HOXB9 [1],"10.9 upbm affinity estimate (log intensity, higher = more binding, comparable within an allelic series)"
same,binding signal,HOXB9 [2],"10.6 upbm affinity estimate (log intensity, higher = more binding, comparable within an allelic series)"
AATTAAAT,binding signal,HOXB9 [3],"10 upbm affinity estimate (log intensity, higher = more binding, comparable within an allelic series)"
same,binding signal,HOXC9 [4],"12.5 upbm affinity estimate (log intensity, higher = more binding, comparable within an allelic series)"
same,binding signal,PAX4 [5],"11.8 upbm affinity estimate (log intensity, higher = more binding, comparable within an allelic series)"
same,binding signal,PAX4 [6],"12.3 upbm affinity estimate (log intensity, higher = more binding, comparable within an allelic series)"
same,binding signal,HOXB9 [1],"11.8 upbm affinity estimate (log intensity, higher = more binding, comparable within an allelic series)"
same,binding signal,HOXC9 [7],"12.5 upbm affinity estimate (log intensity, higher = more binding, comparable within an allelic series)"
same,binding signal,HOXC9 [8],"12.6 upbm affinity estimate (log intensity, higher = more binding, comparable within an allelic series)"
same,binding signal,PAX4 [9],"10.8 upbm affinity estimate (log intensity, higher = more binding, comparable within an allelic series)"
same,binding signal,HOXC10,"11.9 upbm affinity estimate (log intensity, higher = more binding, comparable within an allelic series)"
same,binding signal,PAX4 [10],"11.3 upbm affinity estimate (log intensity, higher = more binding, comparable within an allelic series)"
same,binding signal,HOXB9 [2],"11.5 upbm affinity estimate (log intensity, higher = more binding, comparable within an allelic series)"
same,binding signal,HOXC9 [11],"11.2 upbm affinity estimate (log intensity, higher = more binding, comparable within an allelic series)"
same,binding signal,PAX4 [12],"11.1 upbm affinity estimate (log intensity, higher = more binding, comparable within an allelic series)"
AATTAAGA,binding signal,PAX4 [5],"11.6 upbm affinity estimate (log intensity, higher = more binding, comparable within an allelic series)"
same,binding signal,PAX4 [6],"12.2 upbm affinity estimate (log intensity, higher = more binding, comparable within an allelic series)"
same,binding signal,PAX4 [9],"10.5 upbm affinity estimate (log intensity, higher = more binding, comparable within an allelic series)"
same,binding signal,PAX4 [10],"10.9 upbm affinity estimate (log intensity, higher = more binding, comparable within an allelic series)"
same,binding signal,PAX4 [12],"10.8 upbm affinity estimate (log intensity, higher = more binding, comparable within an allelic series)"
ATTAATGC,binding signal,HOXA7 [13],"11 upbm affinity estimate (log intensity, higher = more binding, comparable within an allelic series)"
same,binding signal,PAX4 [5],"11.7 upbm affinity estimate (log intensity, higher = more binding, comparable within an allelic series)"
same,binding signal,PAX4 [6],"12.1 upbm affinity estimate (log intensity, higher = more binding, comparable within an allelic series)"
same,binding signal,PAX4 [9],"10.4 upbm affinity estimate (log intensity, higher = more binding, comparable within an allelic series)"
same,binding signal,PAX4 [10],"11 upbm affinity estimate (log intensity, higher = more binding, comparable within an allelic series)"
same,binding signal,PAX4 [12],"10.9 upbm affinity estimate (log intensity, higher = more binding, comparable within an allelic series)"
same,binding signal,HOXA7 [14],"8.84 upbm affinity estimate (log intensity, higher = more binding, comparable within an allelic series)"
AATTAGTG,binding signal,VENTX,"12.3 upbm affinity estimate (log intensity, higher = more binding, comparable within an allelic series)"
same,binding signal,PAX4 [5],"11.8 upbm affinity estimate (log intensity, higher = more binding, comparable within an allelic series)"
same,binding signal,PAX4 [6],"12.4 upbm affinity estimate (log intensity, higher = more binding, comparable within an allelic series)"
same,binding signal,PAX4 [9],"10.6 upbm affinity estimate (log intensity, higher = more binding, comparable within an allelic series)"
same,binding signal,PAX4 [10],"11.1 upbm affinity estimate (log intensity, higher = more binding, comparable within an allelic series)"
same,binding signal,VAX1,"12.8 upbm affinity estimate (log intensity, higher = more binding, comparable within an allelic series)"
same,binding signal,PAX4 [12],"11.1 upbm affinity estimate (log intensity, higher = more binding, comparable within an allelic series)"
same,binding signal,HOXA2 [15],"10.8 upbm affinity estimate (log intensity, higher = more binding, comparable within an allelic series)"
same,binding signal,HOXA2 [16],"12.2 upbm affinity estimate (log intensity, higher = more binding, comparable within an allelic series)"
CCCAGGCG,binding signal,HOXC9 [4],"9.48 upbm affinity estimate (log intensity, higher = more binding, comparable within an allelic series)"
same,binding signal,HOXC9 [7],"9.7 upbm affinity estimate (log intensity, higher = more binding, comparable within an allelic series)"
same,binding signal,HOXC9 [8],"9.62 upbm affinity estimate (log intensity, higher = more binding, comparable within an allelic series)"
same,binding signal,HOXC9 [11],"9.63 upbm affinity estimate (log intensity, higher = more binding, comparable within an allelic series)"
same,binding signal,HOXA2 [15],"10.5 upbm affinity estimate (log intensity, higher = more binding, comparable within an allelic series)"
same,binding signal,HOXA2 [16],"7.13 upbm affinity estimate (log intensity, higher = more binding, comparable within an allelic series)"
GAGGGGGC,binding signal,HOXB9 [3],"8.48 upbm affinity estimate (log intensity, higher = more binding, comparable within an allelic series)"
same,binding signal,HOXB9 [1],"8.37 upbm affinity estimate (log intensity, higher = more binding, comparable within an allelic series)"
same,binding signal,HOXB9 [2],"8.62 upbm affinity estimate (log intensity, higher = more binding, comparable within an allelic series)"
same,binding signal,HOXA2 [15],"10.2 upbm affinity estimate (log intensity, higher = more binding, comparable within an allelic series)"
same,binding signal,HOXA2 [16],"7.38 upbm affinity estimate (log intensity, higher = more binding, comparable within an allelic series)"
AATTAGCC,binding signal,PAX4 [5],"11.5 upbm affinity estimate (log intensity, higher = more binding, comparable within an allelic series)"
same,binding signal,PAX4 [6],"12.1 upbm affinity estimate (log intensity, higher = more binding, comparable within an allelic series)"
same,binding signal,PAX4 [9],"10.1 upbm affinity estimate (log intensity, higher = more binding, comparable within an allelic series)"
same,binding signal,PAX4 [10],"10.5 upbm affinity estimate (log intensity, higher = more binding, comparable within an allelic series)"
same,binding signal,VAX1,"12.7 upbm affinity estimate (log intensity, higher = more binding, comparable within an allelic series)"
same,binding signal,PAX4 [12],"10.6 upbm affinity estimate (log intensity, higher = more binding, comparable within an allelic series)"
AATTAACT,binding signal,HOXA7 [13],"11.2 upbm affinity estimate (log intensity, higher = more binding, comparable within an allelic series)"
same,binding signal,PAX4 [5],"11.7 upbm affinity estimate (log intensity, higher = more binding, comparable within an allelic series)"
same,binding signal,PAX4 [6],"12.3 upbm affinity estimate (log intensity, higher = more binding, comparable within an allelic series)"
same,binding signal,PAX4 [9],"10.5 upbm affinity estimate (log intensity, higher = more binding, comparable within an allelic series)"
same,binding signal,PAX4 [10],"10.9 upbm affinity estimate (log intensity, higher = more binding, comparable within an allelic series)"
same,binding signal,PAX4 [12],"10.9 upbm affinity estimate (log intensity, higher = more binding, comparable within an allelic series)"
same,binding signal,HOXA7 [14],"8.89 upbm affinity estimate (log intensity, higher = more binding, comparable within an allelic series)"
